Results as given in PubChem BioAssay (Tox21).
Unmarked numbers belong to inactive results. Inconclusive results are not listed. Entries that show only a call come without a potency. Activity calls are given as the source filed them. Unless noted, calls follow the shape of the dose curve; as a rule, active = well fitted curve in the direction sought with a large enough effect in the repeat runs; inconclusive = weak or mixed curves; inactive = no such curve, though single readings can be large; an effect the other way counts as inactive or inconclusive.

Assays:
[1] = qHTS assay to identify small molecule antagonists of the TGF-beta/Smad signaling pathway - cell viability counter screen (AID 1346824); also: nearly all actives have a fitted effect of over 50% in size
Outline: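 Cytotoxicity counter-screen run in the same wells as the beta-lactamase Smad reporter read: CellTiter-Glo luminescence after 30 min at room temperature. HEK 293T SBE-bla cells had 5 hr compound exposure at 37 C with TGF-beta1 (0.25 ng/mL stock).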

[2] = qHTS assay to identify small molecule agonists of the TGF-beta/Smad signaling pathway (AID 1346859; active = well fitted activation curve with a large enough effect in the signal ratio in the repeat runs, not every such curve was filed as active; the % refers to the signal ratio; also: series mostly up to about 77 µM)
Outline: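 Stable Smad binding element-beta-lactamase HEK 293T cells; 5 hr compound exposure at 37 C under 5% CO2; 2 hr room-temperature substrate step; fluorescence excited at 405 nm, collected at 460 nm and 530 nm.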

[3] = Caspase-3/7 induction in HepG2 cells by small molecules, qHTS assay (AID 1346978); also: nearly all actives have a fitted effect of over 15% in size
Outline: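 Caspase-3/7 induction was measured by Caspase-Glo 3/7 luminescence (30 min, room temperature) after a 17 hr compound exposure of wild-type HepG2 cells seeded at 2,000 per well and pre-incubated 5 hr.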

[4] = qHTS assay to identify small molecule agonists of the TGF-beta/Smad signaling pathway - cell viability counter screen (AID 1346829); also: top concentration of the series differs between compounds; nearly all actives have a fitted effect of over 45% in size
Outline: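 Here the cytotoxicity of library compounds is measured in SBE-bla HEK 293T cells treated for 5 hr, using CellTiter-Glo added to wells already read for the beta-lactamase reporter.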

[5] = Caspase-3/7 induction in CHO-K1 cells by small molecules, qHTS cell viability counter screen (AID 1346979); also: nearly all actives have a fitted effect of over 35% in size; also: potency is read from the fitted curve at half-maximal effect
Outline: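 To flag cytotoxic compounds, treated CHO-K1 wild-type cells were given CellTiter-Fluor at 16hr and read fluorescently after 1hr at 37C; the caspase-3/7 luminescence was measured in these same wells.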

[6] = qHTS assay to identify small molecule agonists of the progesterone receptor (PR) signaling pathway - cell viability counter screen (AID 1346799; calls by dose curve; also: nearly all actives have a fitted effect of over 45% in size)
Outline: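 Cytotoxicity in PR-bla HEK293T cells: 16 h compound, 37C; CellTiter-Glo added post-FRET read; luminescence after 30 min RT.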

[7] = biological target: Thyrotropin-releasing hormone receptor (Homo sapiens) (UniProt P34981); experiment: qHTS assay to identify small molecule antagonists of the thyrotropin-releasing hormone receptor (TRHR) signaling pathway (AID 1346877; active = well fitted inhibition curve with a large enough effect in the repeat runs, not every such curve was filed as active; also: series mostly up to about 51 µM)
Chain of Thyrotropin-releasing hormone receptor (Homo sapiens) (P34981 whole entry, looked up): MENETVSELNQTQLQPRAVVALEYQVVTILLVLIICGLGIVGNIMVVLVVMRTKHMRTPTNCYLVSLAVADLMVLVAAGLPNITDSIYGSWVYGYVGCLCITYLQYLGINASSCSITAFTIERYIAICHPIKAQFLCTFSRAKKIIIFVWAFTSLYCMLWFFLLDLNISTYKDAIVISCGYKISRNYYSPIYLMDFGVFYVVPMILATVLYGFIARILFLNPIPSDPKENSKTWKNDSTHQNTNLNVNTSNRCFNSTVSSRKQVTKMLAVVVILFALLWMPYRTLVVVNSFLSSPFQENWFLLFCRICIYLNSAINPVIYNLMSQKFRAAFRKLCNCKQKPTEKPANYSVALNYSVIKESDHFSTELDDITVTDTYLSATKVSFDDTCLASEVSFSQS
Outline: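 TRHR-expressing HEK293 cells were seeded, cultured 18 h at 37 °C, then loaded with calcium dye for 2 h. Compounds were pre-incubated 5 min at room temperature before 1 nM TRH (final) was added, and kinetic fluorescence was recorded for 3 min.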

[8] = biological target: Thyrotropin-releasing hormone receptor (Homo sapiens) (UniProt P34981); experiment: qHTS assay to identify small molecule agonists of the thyrotropin-releasing hormone receptor (TRHR) signaling pathway (AID 1346891; calls by dose curve; also: series mostly up to about 58 µM)
Outline: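 In 1536-format, 1500 TRHR-Hek293 cells per well grew 18 h, took up calcium dye for 2 h at 37 °C, received compound, and were read kinetically; 15-point titrations, triplicates.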

[9] = Human pregnane X receptor (PXR) small molecule agonists, qHTS cell viability counter screen (AID 1346977); also: nearly all actives have a fitted effect of over 50% in size; also: potency is read from the fitted curve at half-maximal effect
Outline: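 Readout is CellTiter-Fluor fluorescence from PXR-Luc HepG2 cells. Plated cells rested 5hr, then were treated with compounds for 24hr at 37C and 5% CO2, with reagent present during the last hour.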

SMILES	Potency [1]	outcome [2]	outcome [3]	Potency [4]	Potency [5]	Potency [6]	outcome [7]	Potency [8]	Potency [9]
CC(C)(C)C(=O)OCOP(=O)(COCCn1cnc2c(N)ncnc21)OCOC(=O)C(C)(C)C	inactive	inactive	inactive						
Cc1nc2ccccc2n1Cc1ccc(Cl)cc1	inactive	inactive	inactive	inactive	7.5 µM (active)				
Cc1cc(O)ccc1N	inactive	inactive	inactive		61.4 µM (active)	inactive	inactive	inactive	
O=C(O)Cc1sc(-c2ccccc2)nc1-c1ccc(Cl)cc1	inactive		inactive	inactive	inactive				inactive
COCCCCCCCCOCCC[Si](C)(O[Si](C)(C)C)O[Si](C)(C)C	inactive	inactive	inactive	inactive	13.7 µM (active)		inactive	inactive	30.6 µM (active)
Cn1c(N)nc2nc[nH]c2c1=O	inactive	inactive	inactive		inactive	inactive	inactive		inactive
CCOc1ccc2[nH]cc(C(=O)NCc3ccccc3)c(=O)c2n1	inactive	inactive	inactive	inactive			inactive	inactive	
O=C(c1ccc(O)cc1)c1ccc(O)cc1	inactive	inactive	inactive	inactive	inactive		inactive	inactive	inactive
Cc1cccc(OCCOc2cccc(C)c2)c1	inactive	inactive	inactive		inactive	inactive	inactive	inactive	inactive
Nc1nc(CC(=O)O)cs1	inactive	inactive	inactive	inactive	inactive		inactive		inactive
CCc1nn(C2CCCCC2)c2cc(C3(C#N)CCC(C(=O)O)CC3)ccc12 (stereo not drawn)	inactive		inactive		27.3 µM (active)		inactive	inactive	48.6 µM (active)
Oc1ccc(Sc2ccc(O)cc2)cc1	inactive	inactive	inactive				inactive		
O=C(Cl)c1ccc([N+](=O)[O-])cc1	inactive	inactive	inactive		inactive	inactive	inactive	inactive	
Cc1ccc(O)c([C@H](CCN(C(C)C)C(C)C)c2ccccc2)c1	inactive	inactive	inactive	inactive	inactive		inactive		
CCCCOc1ccc(CC(=O)NO)cc1	inactive	inactive	inactive	inactive	23.7 µM (active)				
O=C1[C@H](CC[C@H](O)c2ccc(F)cc2)[C@@H](c2ccc(O)cc2)N1c1ccc(F)cc1	inactive	inactive	inactive	inactive	29.8 µM (active)				inactive

SMILES	Potency [1]	outcome [2]	outcome [3]	Potency [4]	Potency [5]	Potency [6]	outcome [7]	Potency [8]	Potency [9]
O=S1(=O)c2cccc3cccc(c23)N1CCCN1CCN(c2ccc(F)cc2)CC1	inactive	inactive	inactive	inactive	inactive			inactive	
CNCC[C@@H](Oc1ccccc1C)c1ccccc1	inactive	inactive	inactive		inactive				
CC(C(=O)O)c1ccc(-c2ccccc2)c(F)c1 (stereo not drawn)	inactive		inactive	inactive	inactive				inactive
CN(C)CC/C=C1\c2ccccc2COc2ccccc21	inactive	inactive	inactive	inactive	inactive		inactive	inactive	
CCOC(=O)C1=C(C)NC(C)=C(C(=O)OC)C1c1cccc([N+](=O)[O-])c1 (stereo not drawn)	inactive	inactive	inactive	inactive			inactive	inactive	inactive
Cc1ccccc1N=Nc1ccc(N=Nc2c(O)ccc3ccccc23)c(C)c1	inactive	inactive	inactive		13.3 µM (active)	inactive	inactive	inactive	
CC1(C)CCC(C)(C)c2cc(NC(=O)c3ccc(C(=O)O)cc3)ccc21	inactive	inactive	inactive	inactive					inactive
CN1CCC(OC(c2ccccc2)c2ccccc2)CC1	inactive	inactive	inactive	inactive	inactive		inactive	inactive	
O=C(O)C(c1ccc(Cl)cc1)c1ccc(Cl)cc1	inactive	inactive			inactive		inactive	inactive	inactive
CC(C)(C)c1cc(O)c(C(C)(C)C)cc1O	inactive	inactive	inactive	inactive	61.1 µM (active)			inactive	
COc1ccc2[nH]c(S(=O)Cc3ncc(C)c(OC)c3C)nc2n1 (stereo not drawn)	inactive	inactive	inactive	inactive			inactive	inactive	inactive
Cl/C(=C\n1cncn1)c1ccc(Cl)cc1Cl	inactive	inactive	inactive	inactive	inactive		inactive		inactive
CCCCOCCOCCOCCOCCO	inactive	inactive	inactive	inactive	inactive		inactive	inactive	inactive
CCCC(C)C	inactive	inactive	inactive	inactive	inactive		inactive	inactive	inactive
CN(C(=O)CCCOc1ccc2[nH]c(=O)ccc2c1)C1CCCCC1	inactive		inactive	inactive			inactive	inactive	inactive
CCCCCOC(=O)c1ccc(O)cc1	inactive	inactive	inactive						inactive
